PubChem BioAssay (NCATS)
Values joined by “and” are separate entries in the source; they are usually repeats but may differ in a detail not shown here. Equal values may be shown once. Results filed as inconclusive are left out. Where a call stands in place of a potency, no number is given. Unmarked numbers belong to inactive results. Active and inactive are the calls of the source. Unless noted, the call rests on the fitted dose curve; in most records, active means well fitted curve in the direction sought with a large enough effect; inconclusive means small, poorly fitted or top-dose-only effect, or another doubt; inactive means no such curve, though single readings can be large; an effect the other way counts as inactive or inconclusive.

Target: Cytochrome P450 2C9 (Homo sapiens) (UniProt P11712)
Sequence (P11712 whole entry, looked up): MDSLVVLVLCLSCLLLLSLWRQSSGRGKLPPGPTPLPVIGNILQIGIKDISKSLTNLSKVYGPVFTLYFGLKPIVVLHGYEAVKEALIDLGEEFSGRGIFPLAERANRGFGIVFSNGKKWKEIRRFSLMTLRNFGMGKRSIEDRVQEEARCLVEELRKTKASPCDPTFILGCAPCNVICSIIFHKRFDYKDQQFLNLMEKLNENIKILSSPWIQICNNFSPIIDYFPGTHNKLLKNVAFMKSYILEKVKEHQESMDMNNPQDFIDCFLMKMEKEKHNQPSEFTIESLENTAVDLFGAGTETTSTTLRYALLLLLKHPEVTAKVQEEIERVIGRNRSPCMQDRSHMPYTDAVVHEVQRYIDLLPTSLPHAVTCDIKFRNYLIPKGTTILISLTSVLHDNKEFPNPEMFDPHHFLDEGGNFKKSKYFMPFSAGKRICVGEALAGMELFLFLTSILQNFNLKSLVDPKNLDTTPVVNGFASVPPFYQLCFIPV
Assay: Cytochrome P450 family 2 subfamily C member 9 (CYP2C9) small molecule antagonists: luciferase biochemical (cell-free) qHTS assay (AID 1645842; active means well fitted curve in the direction sought with a large enough effect in the repeat runs; an effect the other way counts as inactive or inconclusive; further: nearly all actives have a fitted effect of over 55% in size)
Details: P450-Glo CYP2C9 enzyme assay, luciferin luminescence; series mostly up to 57.4 µM
How it was run: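 P450-Glo CYP2C9 system: proluciferin substrate with enzyme in mix containing 0.4% BSA, 10 min at room temperature, then NADPH regeneration solution added and incubated 1 h at 37C. Detection reagent stopped reaction; luminescence read after 20 min as RLU.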
Potency means the concentration at half of the fitted maximal effect.

Compound	Potency
O=c1c2cccnc2n(-c2cccc([N+](=O)[O-])c2)c(=O)n1Cc1ccncc1	0.268 µM (active)
CC(NCc1ccc(OCc2cccc(F)c2)cc1)C(N)=O (stereo not drawn)	inactive
CNC(=O)COC(=O)NCCC1CCN(c2cccc(C)n2)CC1	inactive

System: not listed separately
Assay: Primary qHTS for inhibitors of nuclear receptor binding SET domain protein 2 (NSD2) in an isogenic RCH-ACV NSD2 p.E1099K mutant (9B) (AID 1645876); further: nearly all actives have a fitted effect of over 70% in size
Details: RCH-ACV (leukaemia line) NSD2 E1099K (9B) viability, CellTiter-Glo, 72 h; series mostly up to 44.9 µM

Compound	Potency	activity change, negative = viability loss
CON(C)C(=O)N1N=C(c2cc(F)ccc2F)S[C@@]1(CCCN)c1ccccc1	9.2 nM (active) and 14.8 nM (active)	
COc1ccc2cc(OCC3(C(=O)O)CN(C(=O)c4ccc(F)cc4)C3)ccc2c1	inactive	
O=C1N(CC2CCCCN2)CCN1c1ccccc1 (stereo not drawn)	inactive	
Cc1onc(-c2ccccc2)c1C(=O)N[C@@H]1C(=O)N2[C@@H]1SC(C)(C)[C@@H]2C(=O)O	inactive	
COc1cccc(-n2nc(C(=O)O)cc2-c2ccc(C3CCCCC3)c(Cl)c2)c1	inactive	
CC(=O)N1CCN(NC(=O)c2ccc(F)cc2)CC1	inactive	
CC(C)N(C[C@H]1O[C@@H](n2cnc3c(N)ncnc32)[C@H](O)[C@@H]1O)C1CC(CCc2nc3ccc(C(C)(C)C)cc3[nH]2)C1 (stereo partly drawn)	inactive	
CC1(C)OC(=O)C(OCC2CC2)=C1c1ccc(S(C)(=O)=O)cc1	inactive	
CCn1c2ccccc2c2cc(CNC)ccc21	23 µM (active)	
FC(F)(F)c1cc(C(F)(F)F)c2ccc3nc(-c4nnco4)cn3c2n1	inactive	
N[C@@H](CC(=O)N1CCn2c(nnc2C(F)(F)F)C1)Cc1[nH]nc2c(F)c(F)ccc12	inactive	
O=c1ccn([C@@H]2O[C@H](CO)[C@@H](O)[C@H]2O)c(=O)[nH]1	inactive	
COc1ccc([C@@H]2N[C@H](C(=O)O)Cc3c2[nH]c2ccccc32)cc1CN1CCN(c2ccccc2F)CC1	inactive	
Cc1ccc(C(=O)Nc2ccc(Oc3cc4cnn(C)c4cc3-c3cn[nH]c3)c(F)c2)c(=O)n1-c1ccc(F)cc1	2.9 µM (active) and 5.9 µM (active)	
CC1(C)CCC(C)(C)c2cc([C@@H](O)C(=O)Nc3ccc(C(=O)O)cc3F)ccc21	inactive	
CC(C)Nc1cc(-c2c[nH]c(C(=O)N[C@H](CO)c3cccc(Cl)c3)c2)c(Cl)cn1	20.5 µM (active) and 2.95 µM (active)	
O=C(c1ccc(F)cc1)C1CCN(CCn2c(=O)nc3n(c2=O)CCCC3)CC1	inactive	
COCCCNCC1COc2ccccc2O1 (stereo not drawn)	inactive	
Cc1cc(Nc2ncc(Cl)c(Nc3ccccc3S(=O)(=O)C(C)C)n2)c(OC(C)C)cc1C1CCNCC1	3.25 µM (active) and 5.25 µM (active)	
O=C(NCC(=O)N1CC[C@H](NC2CCC(O)(c3ccc(-c4ncccn4)cn3)CC2)C1)c1cccc(C(F)(F)F)c1 (stereo partly drawn)	inactive	

Compound	Potency	activity change, negative = viability loss
Cc1[nH]cnc1C1CCN(c2nc3cccc4c3n2CCC4=O)CC1	inactive	
CC(=O)c1cnc2ccc(-c3cc(Cl)c(O)c(Cl)c3)nc2c1NC1CCC(CN(C)C)CC1 (stereo not drawn)	30.3 nM (active) and 3.7 nM (active)	
O=C(CCCCc1ccc2ccccc2c1)C(F)(F)F	inactive	
CC(C)(C)NCc1cc(Nc2ccnc3cc(Cl)ccc23)c2c(c1O)CCCC2		-8.87% [at 0.588 µM]
CC[C@H]1OC(=O)C[C@@H](O)[C@H](C)[C@@H](O[C@@H]2O[C@H](C)[C@@H](O)[C@H](N(C)C)[C@H]2O)[C@@H](CCN2C[C@H](C)C[C@H](C)C2)C[C@@H](C)C(=O)/C=C/C(C)=C/[C@@H]1CO[C@@H]1O[C@H](C)[C@@H](O)[C@@H](OC)[C@H]1OC	inactive	
CN1CCC(c2c[nH]c3ccc(NC(=O)c4ccc(F)cc4)cc23)CC1	inactive	
Cc1cc(C)cc(NC(=O)Cc2ccc(OC(C)(C)C(=O)O)cc2)c1	inactive	
CNC(=O)c1ccc(Nc2ncc(C(F)(F)F)c(NCc3nccnc3N(C)S(C)(=O)=O)n2)cc1	2.58 µM (active) and 1.66 µM (active)	
CN(C)C/C=C/C(=O)Nc1ccc(C(=O)Nc2cccc(Nc3ncc(Cl)c(-c4c[nH]c5ccccc45)n3)c2)cc1	18.3 nM (active) and 52.5 nM (active)	
C=C1CC[C@@H]2[C@](C)(CO)[C@H](O)CC[C@@]2(C)[C@@H]1C/C=C1/C(=O)OC[C@H]1O	8.33 µM (active)	
COc1ccc(C)c2sc(NC(=O)c3ccncc3)nc12	inactive	
CCC(=O)NS(=O)(=O)c1ccc(-c2c(-c3ccccc3)noc2C)cc1	inactive	
CCc1c(CC(N)=O)c2cc(OCCCP(=O)(O)O)ccc2n1Cc1ccccc1	inactive	
COC(=O)[C@H](CC1C=NC=N1)NCC12CC3CC(CC(C3)C1)C2 (stereo partly drawn)	inactive	
Cc1cc(C)c(S(=O)(=O)N(Cc2ccc(-c3cccc(S(C)(=O)=O)c3)cc2)Cc2ccc(C(F)(F)F)o2)c(C)c1	inactive	
C[C@@H](Nc1cc(NS(=O)(=O)N2CCC2)nc(SCc2cccc(F)c2F)n1)[C@@H](O)CO	inactive	
O=C(O)c1n[nH]c2c1C[C@H]1C[C@@H]21	inactive	
O=c1c2cccnc2n(-c2cccc([N+](=O)[O-])c2)c(=O)n1Cc1ccncc1	inactive	
CC(NCc1ccc(OCc2cccc(F)c2)cc1)C(N)=O (stereo not drawn)	inactive	
CNC(=O)COC(=O)NCCC1CCN(c2cccc(C)n2)CC1	inactive	
